From PubChem BioAssay (Tox21) come the findings set out here.

Test [1] is described as follows: A CellTox Green Cytotoxicity Assay to monitor cytotoxicity in HEK293 cells - 32 hour (AID 1224881). Further: nearly all actives have a fitted effect of over 40% in size. Further: potency means the concentration at half of the fitted maximal effect. The procedure, abridged:
(§1)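 Homogeneous no-lysis format: HEK293 cell suspension mixed with CellTox Green reagent, seeded, incubated 5 h at 37 C/5% CO2, then dosed by pintool with compound in DMSO.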

Test [2] in a line: A CellTox Green Cytotoxicity Assay to monitor cytotoxicity in HepG2 cells - 0 hour (AID 1224882). Further: nearly all actives have a fitted effect of over 35% in size. A digest of the protocol: (§2)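 Fluorescent DNA-binding dye, 600 HepG2 cells/well, 5 h preincubation then compound in DMSO; same plates read at 0–40 h, 37 C.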
Test [3] in a line: A CellTox Green Cytotoxicity Assay to monitor cytotoxicity in HepG2 cells - 32 hour (AID 1224883). Further: nearly all actives have a fitted effect of over 50% in size. Further: potency means the concentration at half of the fitted maximal effect. A digest of the protocol:
as §2

A short description of test [4]: A CellTox Green Cytotoxicity Assay to monitor cytotoxicity in HEK293 cells - 8 hour (AID 1224884). Further: nearly all actives have a fitted effect of over 35% in size. The procedure, abridged:
as §1

Test [5] can be described thus: qHTS RealTime-Glo MT Cell Viability Assay in HepG2 cells - 16 hour (AID 1224885). Further: nearly all actives have a fitted effect of over 50% in size. The procedure, abridged: (§3)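 Compound treatment began 5 h after plating HepG2 cells (600/well) with NanoLuc luciferase and prosubstrate. Plates stayed at 37 C for 40 h; luminescence was captured at six time points, 0 h through 40 h.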
A short description of test [6]: qHTS RealTime-Glo MT Cell Viability Assay in HEK293 cells - 24 hour (AID 1224886). Further: nearly all actives have a fitted effect of over 50% in size. Further: potency means the concentration at half of the fitted maximal effect. The procedure, abridged: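 Quantitative high-throughput screen of the Tox21 10K library in HEK293: cells and RealTime-Glo reagents plated together, compound added at 5 h, luminescence monitored through 40 h at 37 C.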
Background: In qHTS, concentration-response curves come from the screen itself.

A short description of test [7]: qHTS RealTime-Glo MT Cell Viability Assay in HEK293 cells - 8 hour (AID 1224887). Further: top concentration of the series differs between compounds; nearly all actives have a fitted effect of over 50% in size. The procedure, abridged: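 Measured as luminescence from the same continuously cultured HEK293 wells at successive time points (0, 8, 16, 24, 32, 40 h) after compound addition. Reagent present from seeding; dosing at 5 h; incubation 37 C.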
The nature of test [8]: A CellTox Green Cytotoxicity Assay to monitor cytotoxicity in HEK293 cells - 16 hour (AID 1224888). Further: nearly all actives have a fitted effect of over 35% in size. The procedure, abridged: as §1
Test [9] can be described thus: qHTS RealTime-Glo MT Cell Viability Assay in HepG2 cells - 0 hour (AID 1224889). Further: nearly all actives have a fitted effect of over 50% in size. Further: potency means the concentration at half of the fitted maximal effect. The procedure, abridged: as §3
Test [10] in a line: A CellTox Green Cytotoxicity Assay to monitor cytotoxicity in HepG2 cells - 8 hour (AID 1224890). Further: nearly all actives have a fitted effect of over 45% in size. A digest of the protocol: as §2
The nature of test [11]: qHTS assay to identify small molecule antagonists of the androgen receptor (AR) signaling pathway using the MDA cell line in the presence of 0.5 nM R1881 - cell viability counter screen (AID 1259242). Further: nearly all actives have a fitted effect of over 45% in size. The procedure, abridged: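 Human breast carcinoma MDA-kb2 cells, cultured without CO2, receive compounds alongside 0.5 nM (final) R1881 agonist. After 16 hr at 37C, viability is taken as live-cell protease signal.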

Test [12] has as its target Estrogen receptor (Homo sapiens) (UniProt P03372). The test is described as follows: qHTS assay to identify small molecule antagonists of the estrogen receptor alpha (ER-alpha) signaling pathway using the BG1 cell line in the presence of 0.1 nM 17-beta-estradiol (AID 1259244). Further: nearly all actives have a fitted effect of over 50% in size. The procedure, abridged:
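Seeding of stripped-serum-adapted VM7Luc4E2 cells, 24 h attachment, compound transfer, then 0.1 nM final 17beta-estradiol; after 22 h incubation, ONE-Glo reagent and luminescence reading.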

Test [13] can be described thus: qHTS assay to identify small molecule HDAC inhibitors (AID 1259364).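 Further: wild-type HCT-116 cells with endogenous class I/II HDAC activity; top concentration of the series differs between compounds; nearly all actives have a fitted effect of over 45% in size.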 A digest of the protocol: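 After a 2 hr compound incubation (37C, 5% CO2), HCT-116 cells seeded at 1,500/well the day before received HDAC-Glo reagent; signal read as luminescence after 30 min at room temperature.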
Test [14] in a line: qHTS assay to identify small molecule HDAC inhibitors - cell viability counter screen (AID 1259365). A digest of the protocol:
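To flag cytotoxic hits, 1,500 wild-type HCT-116 cells per well, plated the day before, receive test compounds for 2hr at 37 C before CellTiter-Glo reagent and a luminescence read.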

Test [15] is described as follows: qHTS assay to identify small molecule agonists of the sonic hedgehog signaling (Shh) pathway - cell viability counter screen (AID 1259366). Further: nearly all actives have a fitted effect of over 50% in size. Further: potency means the concentration at half of the fitted maximal effect. A digest of the protocol:
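Fluorescence from CellTiter-Fluor reports live cells in this counter screen. NIH/3T3-derived Gli1-Luc reporter cells receive test compounds for 24hr at 37C; reagent goes in at 23hr.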

Test [16] can be described thus: qHTS assay to identify small molecule antagonists of the sonic hedgehog signaling (Shh) pathway - cell viability counter screen (AID 1259367). Further: nearly all actives have a fitted effect of over 55% in size. Further: potency means the concentration at half of the fitted maximal effect. The procedure, abridged: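 Cytotoxicity was assessed in parallel with Shh reporter activity by measuring live-cell protease fluorescence (CellTiter-Fluor) in NIH/3T3 cells stably carrying Gli1-Luc, treated with compound under conditioned medium stimulation for 23 hr plus 1 hr reagent incubation.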

Test [17] in a line: qHTS assay to identify small molecule agonists of the sonic hedgehog signaling (Shh) pathway (AID 1259368; calls by dose curve;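 further: NIH/3T3-derived 3T3Gli1-Luc cells carrying a stable Gli1-driven firefly luciferase reporter; series mostly up to about 92 µM; nearly all actives have a fitted effect of over 15% in size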). A digest of the protocol: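 Stable NIH/3T3 Gli1-Luc reporter clone; 24 hr cpd exposure after a 4 hr settling period; luminescence endpoint.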
The nature of test [18]: qHTS assay to identify small molecule antagonists of the estrogen receptor alpha (ER-alpha) signaling pathway using the BG1 cell line in the presence of 0.1 nM 17-beta-estradiol - cell viability counter screen (AID 1259241). Further: nearly all actives have a fitted effect of over 40% in size. A digest of the protocol:
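CellTiter-Fluor read (30 min, 37C) on ER-alpha/ERE-luc VM7Luc4E2 cells; 22 hr compound treatment; agonist 0.1 nM E2 final; same-well multiplex.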

Test [19] in a line: qHTS assay to identify small molecule phospholipidosis (PLD) inducers (AID 1259344; active means well fitted curve in the direction sought with a large enough effect; an effect the other way counts as inactive or inconclusive). A digest of the protocol:
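Cells (HepG2, 900 per well) attach for 4 h, receive LipidTOX Red and compound together, incubate 24 h at 37 C, are fixed 30 min with paraformaldehyde/Hoechst, then imaged at one site per well.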

Several values for one entry are separate records, joined by “and”; a condition that tells them apart may be missing. Identical values can stand only once. Results filed as inconclusive are left out. More than one record can exist for a structure, and the calls need not agree. Activity calls are given as the source filed them. Unless noted, the call rests on the fitted dose curve; in most records, active means well fitted curve in the direction sought with a large enough effect in the repeat runs; inconclusive means weak or mixed curves; inactive means no such curve, though single readings can be large; an effect the other way counts as inactive or inconclusive.

Estrogen receptor (Homo sapiens), sequence (P03372 whole entry, looked up): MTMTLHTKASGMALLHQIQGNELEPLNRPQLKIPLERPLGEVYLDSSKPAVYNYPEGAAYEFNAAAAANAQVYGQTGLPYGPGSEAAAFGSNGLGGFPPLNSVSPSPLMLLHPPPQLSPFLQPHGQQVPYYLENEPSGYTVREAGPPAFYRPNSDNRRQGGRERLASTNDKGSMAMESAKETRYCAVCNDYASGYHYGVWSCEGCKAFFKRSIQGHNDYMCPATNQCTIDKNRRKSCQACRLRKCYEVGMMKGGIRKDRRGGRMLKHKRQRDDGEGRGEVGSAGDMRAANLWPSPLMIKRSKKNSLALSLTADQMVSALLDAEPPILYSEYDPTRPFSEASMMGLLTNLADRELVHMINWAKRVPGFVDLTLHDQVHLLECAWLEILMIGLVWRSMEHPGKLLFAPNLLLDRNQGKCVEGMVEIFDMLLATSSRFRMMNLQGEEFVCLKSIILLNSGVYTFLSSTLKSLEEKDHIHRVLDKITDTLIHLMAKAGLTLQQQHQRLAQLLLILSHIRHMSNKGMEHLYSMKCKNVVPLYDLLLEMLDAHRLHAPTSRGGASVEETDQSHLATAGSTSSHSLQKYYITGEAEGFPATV

Take `C1CN(SSN2CCOCC2)CCO1`: the Potency in [1] was 48.5 µM (active) and inactive; in test [15] it was 53.9 µM (active) and 48.6 µM (active); in test [16], 48.1 µM (active) and 61.1 µM (active). The Potency entry in test [2], in test [3], in test [4], in test [5], in test [6] and in [7] was “inactive” each time. The Potency entry in test [8], in test [9], in [10], in test [11], in test [12] and in [13] was “inactive” throughout. Moreover, the Potency entry in test [17] was “inactive”. Moreover, the outcome in test [14] was inactive.

Regarding `CC(=O)OC(C)C`, the Potency result in test [1], in test [2], in [3], in [4], in [5] and in test [6] was “inactive” throughout. The Potency entry in test [8], in [9], in [10], in test [18], in test [11] and in test [12] was “inactive” each time. For the same compound, the Potency entry in test [13], in [15], in test [16] and in test [17] was “inactive” each time. In addition, the compound was called inactive in [14].

Turning to `C=CCOC(=O)C(=C)C`, the Potency result in test [1], in test [2], in test [3], in [4], in test [5] and in test [6] was “inactive” each time. Moreover, the Potency entry in [8], in test [9], in test [10], in test [18], in test [11] and in [13] was “inactive” in each case. Besides, the Potency entry in test [15], in test [16] and in test [17] was “inactive” each time. Further, in test [14], the result was inactive.

In the case of `CC(C)(Oc1ccc(Cl)cc1)C(=O)O`, the Potency result in test [1], in [2], in test [3], in [4], in test [5] and in [6] was “inactive” in each case. For the same compound, the Potency result in test [7], in [8], in test [9], in [10], in test [18] and in test [11] was “inactive” throughout. Besides, the Potency result in test [19], in [13], in [15] and in [17] was “inactive” throughout. In test [14], the call was inactive.

`CC(=O)Oc1c(C)c(C)c2c(c1C)CC[C@@](C)(CCC[C@H](C)CCC[C@H](C)CCCC(C)C)O2`: the Potency result in test [1], in test [2], in test [3], in [4], in test [5] and in [6] was “inactive” in each case. The Potency entry in test [7], in test [8], in [9], in [10], in [11] and in test [12] was “inactive” in each case. Moreover, the Potency result in [19], in test [13], in test [15], in test [16] and in [17] was “inactive” each time. Also, the outcome in test [14] was inactive.

Turning to `C[C@]12CC[C@@H]3c4ccc(O)cc4CC[C@H]3[C@@H]1CC[C@@H]2O`, the Potency entry in test [1], in test [2], in [4], in test [5], in test [7] and in test [8] was “inactive” each time. Besides, the Potency entry in [9], in test [10], in test [18], in test [11], in [19] and in test [13] was “inactive” in each case. Moreover, the Potency entry in test [15], in [16] and in test [17] was “inactive” throughout. The Potency is 43.6 µM (active) and inactive in test [3]; 19.5 µM (active) in [6]. Moreover, the compound was called inactive in [14].

As for `C[C@]12C=CC(=O)C=C1CC[C@H]1[C@@H]3C[C@@H](O)[C@](O)(C(=O)CO)[C@@]3(C)C[C@H](O)[C@@]12F`, the Potency result in test [1], in test [2], in test [3], in [4], in test [5] and in [6] was “inactive” each time. In addition, the Potency entry in test [7], in test [8], in test [10], in test [18], in test [11] and in test [12] was “inactive” throughout. In addition, the Potency entry in test [19], in test [13], in test [15], in test [16] and in test [17] was “inactive” throughout. The Potency in test [9] is 21.9 µM (active). The compound was classed as inactive in [14].
